# Test results: paper PMC7862700, “An all-to-all approach to the identification of sequence-specific readers for epigenetic DNA modifications on cytosine”
# Tests used:
# Assay in all cases: DAPPL (digital affinity profiling via proximity ligation, sequencing); 10 mM Tris-HCl pH 7.5, 50 mM NaCl, 1 mM DTT, 4% glycerol, room temperature, 30 min; GST-TFs on glutathione beads, 16-mer random dsDNA library, 0.1% formaldehyde crosslink after washing; high values mean tight binding
# FLI1 = target: T1, FLI1 (Homo sapiens, UniProt Q01543 1-452); details: protein: recombinant; tags: N-terminal GST; dsDNA, one strand shown
# T1 sequence: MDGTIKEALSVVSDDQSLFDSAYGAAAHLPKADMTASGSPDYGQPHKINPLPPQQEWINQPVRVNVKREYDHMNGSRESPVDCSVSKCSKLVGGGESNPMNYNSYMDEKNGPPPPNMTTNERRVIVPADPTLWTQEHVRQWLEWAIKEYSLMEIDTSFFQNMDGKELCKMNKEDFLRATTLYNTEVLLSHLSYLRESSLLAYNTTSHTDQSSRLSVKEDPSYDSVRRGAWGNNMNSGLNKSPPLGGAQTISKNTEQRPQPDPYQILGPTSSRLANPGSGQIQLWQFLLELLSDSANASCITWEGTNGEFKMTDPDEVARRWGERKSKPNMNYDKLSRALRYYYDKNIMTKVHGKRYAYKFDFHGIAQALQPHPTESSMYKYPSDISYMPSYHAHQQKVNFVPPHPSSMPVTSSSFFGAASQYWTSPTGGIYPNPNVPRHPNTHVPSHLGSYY
# Method in brief: (§1)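 Beads coated with glutathione captured GST-fused human transcription factors that had been expressed in yeast, and the factors were then given DNA barcodes and pooled with a tag-only sample. The pools were incubated with 200 nmole of a random double-stranded 16-mer DNA library in Tris/NaCl/DTT/glycerol buffer for 30 min at room temperature, washed, crosslinked with 0.1% formaldehyde and proximity-ligated with BsaI/T4 ligase at 37 °C for 1 h. PCR amplification and Illumina NextSeq500 sequencing came last. Binding signal is each hexamer's read frequency for a factor divided by its frequency for the tag-only sample.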
# ELK1 = target: T2, ELK1 (Homo sapiens, UniProt P19419 1-428); details: protein: recombinant; tags: N-terminal GST; dsDNA, one strand shown
# T2 sequence: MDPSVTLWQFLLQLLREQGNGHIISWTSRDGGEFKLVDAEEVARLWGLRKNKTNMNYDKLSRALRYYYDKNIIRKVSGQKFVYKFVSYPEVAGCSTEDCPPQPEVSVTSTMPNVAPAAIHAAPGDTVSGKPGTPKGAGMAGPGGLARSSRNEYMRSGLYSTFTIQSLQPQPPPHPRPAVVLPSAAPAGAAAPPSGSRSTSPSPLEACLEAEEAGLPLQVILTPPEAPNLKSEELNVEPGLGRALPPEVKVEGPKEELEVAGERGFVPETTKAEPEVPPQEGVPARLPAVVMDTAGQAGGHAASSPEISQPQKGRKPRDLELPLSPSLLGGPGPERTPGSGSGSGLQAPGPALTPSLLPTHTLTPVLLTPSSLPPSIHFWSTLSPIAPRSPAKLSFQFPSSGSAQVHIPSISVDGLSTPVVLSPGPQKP
# Method in brief: as §1
# GABPA = target: T3, GABPA (Homo sapiens, UniProt Q06546 1-454); details: protein: recombinant; tags: N-terminal GST; dsDNA, one strand shown
# T3 sequence: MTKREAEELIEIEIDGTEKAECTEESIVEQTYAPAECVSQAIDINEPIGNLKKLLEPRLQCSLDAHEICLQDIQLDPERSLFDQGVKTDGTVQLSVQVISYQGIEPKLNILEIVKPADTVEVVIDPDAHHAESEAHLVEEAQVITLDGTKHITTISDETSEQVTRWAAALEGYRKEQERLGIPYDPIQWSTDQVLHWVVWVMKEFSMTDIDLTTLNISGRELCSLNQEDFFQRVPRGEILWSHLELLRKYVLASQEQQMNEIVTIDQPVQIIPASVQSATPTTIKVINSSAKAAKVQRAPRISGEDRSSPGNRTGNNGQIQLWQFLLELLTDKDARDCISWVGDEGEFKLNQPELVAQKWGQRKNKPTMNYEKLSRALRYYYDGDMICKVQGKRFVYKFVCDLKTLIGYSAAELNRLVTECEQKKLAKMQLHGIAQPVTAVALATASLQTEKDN
# Method in brief: as §1
# ERG = target: T4, ERG (Homo sapiens, UniProt P11308 1-479); details: protein: recombinant; tags: N-terminal GST; dsDNA, one strand shown
# T4 sequence: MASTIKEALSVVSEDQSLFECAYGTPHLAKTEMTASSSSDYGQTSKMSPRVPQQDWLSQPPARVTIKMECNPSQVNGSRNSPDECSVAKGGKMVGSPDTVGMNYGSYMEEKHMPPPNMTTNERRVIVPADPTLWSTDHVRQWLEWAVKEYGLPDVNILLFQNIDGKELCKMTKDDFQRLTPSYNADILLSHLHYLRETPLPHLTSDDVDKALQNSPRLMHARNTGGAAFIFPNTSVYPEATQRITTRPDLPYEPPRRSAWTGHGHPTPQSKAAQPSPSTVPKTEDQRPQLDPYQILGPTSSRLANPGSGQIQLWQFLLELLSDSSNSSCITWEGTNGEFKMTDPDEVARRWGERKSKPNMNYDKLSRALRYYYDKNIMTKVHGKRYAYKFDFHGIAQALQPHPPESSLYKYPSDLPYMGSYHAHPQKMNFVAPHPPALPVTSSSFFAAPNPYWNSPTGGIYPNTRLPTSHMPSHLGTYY
# Method in brief: as §1
# ELF1 = ELF1 (Homo sapiens, UniProt P32519 1-619); details: protein: recombinant; tags: N-terminal GST; dsDNA, one strand shown
# Sequence of ELF1 (P32519 whole entry): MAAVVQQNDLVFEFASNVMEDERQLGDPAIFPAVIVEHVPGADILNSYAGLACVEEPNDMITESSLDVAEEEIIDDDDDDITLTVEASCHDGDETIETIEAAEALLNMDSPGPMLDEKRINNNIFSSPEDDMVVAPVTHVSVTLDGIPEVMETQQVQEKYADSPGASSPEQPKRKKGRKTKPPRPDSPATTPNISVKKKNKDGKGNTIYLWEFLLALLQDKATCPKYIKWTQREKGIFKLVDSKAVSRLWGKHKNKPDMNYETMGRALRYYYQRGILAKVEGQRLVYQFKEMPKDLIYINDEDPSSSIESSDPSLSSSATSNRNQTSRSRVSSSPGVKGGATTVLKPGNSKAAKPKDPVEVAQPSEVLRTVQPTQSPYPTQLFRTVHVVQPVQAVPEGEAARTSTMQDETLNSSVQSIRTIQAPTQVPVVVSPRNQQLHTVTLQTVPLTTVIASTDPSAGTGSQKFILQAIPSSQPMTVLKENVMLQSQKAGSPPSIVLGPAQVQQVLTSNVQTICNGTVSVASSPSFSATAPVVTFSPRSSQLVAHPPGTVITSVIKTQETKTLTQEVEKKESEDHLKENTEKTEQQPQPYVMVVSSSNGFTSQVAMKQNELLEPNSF
# Method in brief: as §1
# EHF = target: T5, EHF (Homo sapiens, UniProt Q9NZC4 1-300); details: protein: recombinant; tags: N-terminal GST; dsDNA, one strand shown
# T5 sequence: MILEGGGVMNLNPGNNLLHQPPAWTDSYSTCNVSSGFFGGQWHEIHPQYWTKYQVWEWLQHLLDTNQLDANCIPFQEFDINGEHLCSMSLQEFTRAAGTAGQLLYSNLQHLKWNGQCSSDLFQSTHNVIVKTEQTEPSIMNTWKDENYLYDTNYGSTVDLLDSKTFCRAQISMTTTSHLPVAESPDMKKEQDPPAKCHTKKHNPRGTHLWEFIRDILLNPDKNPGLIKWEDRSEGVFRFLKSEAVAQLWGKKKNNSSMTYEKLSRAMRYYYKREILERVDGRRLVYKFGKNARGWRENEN
# Method in brief: as §1
# SPI1 = SPI1 (Homo sapiens, UniProt P17947 1-270); details: protein: recombinant; tags: N-terminal GST; dsDNA, one strand shown
# Method in brief: as §1
# SPIB = SPIB (Homo sapiens, UniProt Q01892 1-262); details: protein: recombinant; tags: N-terminal GST; dsDNA, one strand shown
# Sequence of SPIB (Q01892 whole entry): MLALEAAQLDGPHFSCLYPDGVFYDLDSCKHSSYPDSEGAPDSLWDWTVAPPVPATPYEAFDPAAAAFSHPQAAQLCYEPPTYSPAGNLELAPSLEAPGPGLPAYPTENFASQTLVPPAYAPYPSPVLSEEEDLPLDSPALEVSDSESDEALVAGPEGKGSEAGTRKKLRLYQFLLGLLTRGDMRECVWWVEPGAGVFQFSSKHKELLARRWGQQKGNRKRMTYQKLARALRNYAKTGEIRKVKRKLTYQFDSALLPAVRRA
# Method in brief: as §1
# FEV = target: T6, FEV (Homo sapiens, UniProt Q99581 1-238); details: protein: recombinant; tags: N-terminal GST; dsDNA, one strand shown
# T6 sequence: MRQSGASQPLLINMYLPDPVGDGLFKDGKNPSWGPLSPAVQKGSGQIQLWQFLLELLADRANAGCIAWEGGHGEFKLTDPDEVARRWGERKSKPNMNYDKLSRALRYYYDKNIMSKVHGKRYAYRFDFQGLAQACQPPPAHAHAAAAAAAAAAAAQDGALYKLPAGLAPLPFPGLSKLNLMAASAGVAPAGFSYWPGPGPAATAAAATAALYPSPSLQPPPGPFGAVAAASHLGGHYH
# Method in brief: as §1
# ETV5 = ETV5 (Homo sapiens, UniProt P41161 1-510); details: protein: recombinant; tags: N-terminal GST; dsDNA, one strand shown
# Sequence of ETV5 (P41161 whole entry): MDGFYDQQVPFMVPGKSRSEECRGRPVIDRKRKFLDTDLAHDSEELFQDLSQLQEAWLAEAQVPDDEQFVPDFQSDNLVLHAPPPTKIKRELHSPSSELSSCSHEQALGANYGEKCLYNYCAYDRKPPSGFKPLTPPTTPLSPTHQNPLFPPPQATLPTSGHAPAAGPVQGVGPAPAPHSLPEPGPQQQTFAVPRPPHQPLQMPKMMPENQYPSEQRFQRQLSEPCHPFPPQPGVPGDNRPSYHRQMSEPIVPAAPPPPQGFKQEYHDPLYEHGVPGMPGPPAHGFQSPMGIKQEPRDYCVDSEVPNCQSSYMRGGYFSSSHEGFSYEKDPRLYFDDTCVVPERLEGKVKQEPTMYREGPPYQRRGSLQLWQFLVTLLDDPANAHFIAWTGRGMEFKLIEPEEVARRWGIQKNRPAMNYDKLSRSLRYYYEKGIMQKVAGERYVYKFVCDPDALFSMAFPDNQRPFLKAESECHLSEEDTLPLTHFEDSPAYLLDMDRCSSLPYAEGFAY
# Method in brief: as §1
# HSF1 = HSF1 (Homo sapiens, UniProt Q00613 1-529); details: protein: recombinant; tags: N-terminal GST; chain copies: 3; dsDNA, one strand shown
# Sequence of HSF1 (Q00613 whole entry): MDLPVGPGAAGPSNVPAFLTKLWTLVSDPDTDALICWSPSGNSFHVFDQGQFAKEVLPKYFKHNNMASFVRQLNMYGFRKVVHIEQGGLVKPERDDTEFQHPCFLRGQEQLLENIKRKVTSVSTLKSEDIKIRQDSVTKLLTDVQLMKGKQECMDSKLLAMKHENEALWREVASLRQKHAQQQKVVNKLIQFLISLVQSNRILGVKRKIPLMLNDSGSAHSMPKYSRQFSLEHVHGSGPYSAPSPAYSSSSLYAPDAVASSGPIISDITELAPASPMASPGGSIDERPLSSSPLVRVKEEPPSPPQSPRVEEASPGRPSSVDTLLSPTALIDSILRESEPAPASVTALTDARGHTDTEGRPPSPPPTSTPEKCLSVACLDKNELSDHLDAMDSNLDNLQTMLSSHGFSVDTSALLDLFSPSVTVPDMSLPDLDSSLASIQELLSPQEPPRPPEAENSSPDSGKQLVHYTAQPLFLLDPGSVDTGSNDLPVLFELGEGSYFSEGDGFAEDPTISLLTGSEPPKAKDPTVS
# Method in brief: as §1
# SPIC = target: T7, SPIC (Homo sapiens, UniProt Q8N5J4 1-248); details: protein: recombinant; tags: N-terminal GST; dsDNA, one strand shown
# T7 sequence: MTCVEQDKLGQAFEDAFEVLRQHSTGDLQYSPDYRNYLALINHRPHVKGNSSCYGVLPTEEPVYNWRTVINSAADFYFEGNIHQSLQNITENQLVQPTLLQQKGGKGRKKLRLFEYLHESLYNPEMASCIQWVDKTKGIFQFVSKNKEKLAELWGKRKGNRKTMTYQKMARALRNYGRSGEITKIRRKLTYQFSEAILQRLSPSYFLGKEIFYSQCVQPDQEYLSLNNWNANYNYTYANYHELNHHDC
# Method in brief: as §1
# ELF4 = ELF4 (Homo sapiens, UniProt Q99607 1-663); details: protein: recombinant; tags: N-terminal GST; dsDNA, one strand shown
# Sequence of ELF4 (Q99607 whole entry): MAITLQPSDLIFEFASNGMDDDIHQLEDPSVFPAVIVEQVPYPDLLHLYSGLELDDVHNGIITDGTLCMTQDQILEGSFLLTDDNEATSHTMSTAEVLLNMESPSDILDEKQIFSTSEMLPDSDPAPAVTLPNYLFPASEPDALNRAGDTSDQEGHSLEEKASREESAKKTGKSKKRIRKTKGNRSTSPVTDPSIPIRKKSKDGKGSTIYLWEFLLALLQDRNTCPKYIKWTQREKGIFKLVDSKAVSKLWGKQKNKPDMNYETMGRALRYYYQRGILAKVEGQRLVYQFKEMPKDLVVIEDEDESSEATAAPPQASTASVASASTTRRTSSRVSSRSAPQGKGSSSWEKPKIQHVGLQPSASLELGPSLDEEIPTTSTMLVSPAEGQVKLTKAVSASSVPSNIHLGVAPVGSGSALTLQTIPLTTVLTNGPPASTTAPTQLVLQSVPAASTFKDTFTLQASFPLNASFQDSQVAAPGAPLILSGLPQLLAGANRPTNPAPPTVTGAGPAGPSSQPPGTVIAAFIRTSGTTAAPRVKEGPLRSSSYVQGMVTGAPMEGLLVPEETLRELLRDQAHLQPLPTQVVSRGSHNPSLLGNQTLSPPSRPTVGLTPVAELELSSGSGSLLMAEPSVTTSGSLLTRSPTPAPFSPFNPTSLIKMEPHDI
# Method in brief: as §1
# ELK4 = target: T8, ELK4 (Homo sapiens, UniProt P28324-2 1-405); details: protein: recombinant; tags: N-terminal GST; dsDNA, one strand shown
# T8 sequence: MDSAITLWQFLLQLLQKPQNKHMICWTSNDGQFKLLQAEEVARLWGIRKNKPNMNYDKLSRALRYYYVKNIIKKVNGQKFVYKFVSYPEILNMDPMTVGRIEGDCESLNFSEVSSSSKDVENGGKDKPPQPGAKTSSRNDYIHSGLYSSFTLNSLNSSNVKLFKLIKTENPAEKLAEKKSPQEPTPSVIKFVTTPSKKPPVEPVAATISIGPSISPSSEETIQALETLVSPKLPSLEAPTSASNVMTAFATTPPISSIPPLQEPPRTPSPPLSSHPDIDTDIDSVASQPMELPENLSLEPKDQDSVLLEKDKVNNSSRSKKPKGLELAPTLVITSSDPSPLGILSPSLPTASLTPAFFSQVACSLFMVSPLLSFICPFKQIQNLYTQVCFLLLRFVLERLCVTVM
# Method in brief: as §1
# ETV2 = target: T9, ETV2 (Homo sapiens, UniProt O00321 1-342); details: protein: recombinant; tags: N-terminal GST; dsDNA, one strand shown
# T9 sequence: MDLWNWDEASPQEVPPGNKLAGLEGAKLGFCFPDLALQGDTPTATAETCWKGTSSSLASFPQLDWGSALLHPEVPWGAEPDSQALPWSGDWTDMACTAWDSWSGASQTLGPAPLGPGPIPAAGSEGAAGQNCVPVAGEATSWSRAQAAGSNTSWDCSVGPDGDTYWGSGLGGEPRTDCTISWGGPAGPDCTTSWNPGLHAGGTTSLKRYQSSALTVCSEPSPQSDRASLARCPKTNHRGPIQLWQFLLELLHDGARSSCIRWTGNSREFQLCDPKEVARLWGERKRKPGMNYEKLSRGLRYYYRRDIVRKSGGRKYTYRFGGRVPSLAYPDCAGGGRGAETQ
# Method in brief: as §1
# ELF3 = target: T10, ELF3 (Homo sapiens, UniProt P78545 1-371); details: protein: recombinant; tags: N-terminal GST; dsDNA, one strand shown
# T10 sequence: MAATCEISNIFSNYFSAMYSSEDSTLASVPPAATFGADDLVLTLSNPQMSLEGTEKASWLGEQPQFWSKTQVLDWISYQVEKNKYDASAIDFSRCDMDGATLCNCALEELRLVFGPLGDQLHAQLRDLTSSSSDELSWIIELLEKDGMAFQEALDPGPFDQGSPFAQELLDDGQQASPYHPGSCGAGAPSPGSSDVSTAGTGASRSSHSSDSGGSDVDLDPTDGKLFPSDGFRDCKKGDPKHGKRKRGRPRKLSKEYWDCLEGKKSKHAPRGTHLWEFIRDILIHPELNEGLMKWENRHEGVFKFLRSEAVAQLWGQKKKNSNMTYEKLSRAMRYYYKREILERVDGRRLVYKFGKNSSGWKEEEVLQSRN
# Method in brief: as §1
# CRX = CRX (Homo sapiens, UniProt O43186 1-299); details: protein: recombinant; tags: N-terminal GST; dsDNA, one strand shown
# Sequence of CRX (O43186 whole entry): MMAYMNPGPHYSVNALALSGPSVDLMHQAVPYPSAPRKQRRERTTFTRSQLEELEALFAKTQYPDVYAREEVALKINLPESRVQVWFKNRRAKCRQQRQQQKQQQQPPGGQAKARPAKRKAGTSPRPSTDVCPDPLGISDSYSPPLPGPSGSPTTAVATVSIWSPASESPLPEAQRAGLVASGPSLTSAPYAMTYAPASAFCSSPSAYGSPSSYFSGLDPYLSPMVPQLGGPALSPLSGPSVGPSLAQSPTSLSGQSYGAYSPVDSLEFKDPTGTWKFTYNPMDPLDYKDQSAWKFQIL
# Method in brief: as §1
# ETV1 = ETV1 (Homo sapiens, UniProt P50549 1-477); details: protein: recombinant; tags: N-terminal GST; dsDNA, one strand shown
# Sequence of ETV1 (P50549 whole entry): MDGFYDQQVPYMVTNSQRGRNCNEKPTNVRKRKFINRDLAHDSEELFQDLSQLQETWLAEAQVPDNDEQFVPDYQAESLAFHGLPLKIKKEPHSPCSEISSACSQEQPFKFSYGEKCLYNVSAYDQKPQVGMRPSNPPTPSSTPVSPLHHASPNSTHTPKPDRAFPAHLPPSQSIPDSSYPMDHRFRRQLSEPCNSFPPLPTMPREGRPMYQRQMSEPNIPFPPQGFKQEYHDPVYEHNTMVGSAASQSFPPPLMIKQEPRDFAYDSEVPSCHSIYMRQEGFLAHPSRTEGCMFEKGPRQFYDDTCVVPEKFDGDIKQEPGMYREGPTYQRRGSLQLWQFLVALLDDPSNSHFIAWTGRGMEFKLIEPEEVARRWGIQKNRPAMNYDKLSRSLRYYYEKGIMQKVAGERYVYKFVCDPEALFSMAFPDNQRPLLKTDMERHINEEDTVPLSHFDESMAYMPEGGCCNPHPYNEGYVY
# Method in brief: as §1
sequence,measurement,setting,value
GTATAA,binding signal,FLI1,"1.02 fold enrichment (6-mer frequency, TF over GST control)"
same,binding signal,ELK1,"1.21 fold enrichment (6-mer frequency, TF over GST control)"
same,binding signal,GABPA,"1.06 fold enrichment (6-mer frequency, TF over GST control)"
same,binding signal,ERG,"1.06 fold enrichment (6-mer frequency, TF over GST control)"
same,binding signal,ELF1,"1.06 fold enrichment (6-mer frequency, TF over GST control)"
same,binding signal,EHF,"1.09 fold enrichment (6-mer frequency, TF over GST control)"
same,binding signal,SPI1,"1.12 fold enrichment (6-mer frequency, TF over GST control)"
same,binding signal,SPIB,"1.19 fold enrichment (6-mer frequency, TF over GST control)"
same,binding signal,FEV,"1.01 fold enrichment (6-mer frequency, TF over GST control)"
same,binding signal,ETV5,"1.1 fold enrichment (6-mer frequency, TF over GST control)"
same,binding signal,HSF1,"1.16 fold enrichment (6-mer frequency, TF over GST control)"
same,binding signal,SPIC,"1.07 fold enrichment (6-mer frequency, TF over GST control)"
same,binding signal,ELF4,"1.05 fold enrichment (6-mer frequency, TF over GST control)"
same,binding signal,ELK4,"1.08 fold enrichment (6-mer frequency, TF over GST control)"
same,binding signal,ETV2,"1.18 fold enrichment (6-mer frequency, TF over GST control)"
same,binding signal,ELF3,"1.14 fold enrichment (6-mer frequency, TF over GST control)"
same,binding signal,CRX,"1.41 fold enrichment (6-mer frequency, TF over GST control)"
same,binding signal,ETV1,"1.14 fold enrichment (6-mer frequency, TF over GST control)"
